The text below walks through data of PubChem BioAssay (NCI).

Among the test systems are HCT-15 colon; HT29 colon; SNB-75 CNS; SNB-19 CNS; U251 CNS; PC-3 prostate; SK-MEL-5 melanoma; LOX IMVI melanoma; SK-MEL-28 melanoma; SK-MEL-2 melanoma; EKVX NSCLC; SN12C renal; UO-31 renal; TK-10 renal; ACHN renal; CAKI-1 renal; A498 renal; CCRF-CEM leukemia; MOLT-4 leukemia; UACC-62 melanoma.
Common to all, as to experiment: NCI-60 one-dose screen, 48 h (100 = growth as untreated, 0 = no growth, -100 = all killed)
What all share (conditions): 10 µM unless noted

Several values for one entry are separate records, joined by “and”; a condition that tells them apart may be missing. Equal entries are not always repeated. About 83,000 compounds went through this panel and 20% of them were active in at least one assay; those are over-represented in the sample as a whole.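 For each line, cells grew in 96-well plates with the test compound present at a single concentration for 48 hours.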 Activity calls are given as the source filed them. Rule for the calls: active = growth percent below 10; inactive = the rest.

As to `Cc1ccc(C(=O)Nc2ccc(CN3CCN(C)CC3)c(C(F)(F)F)c2)cc1C#Cc1cnc(N)cc1C#N`, the growth in the experiment with HCT-15 colon was -69.8% (active); in the experiment with HT29 colon, -65.1% (active); in the experiment on SNB-75 CNS, -81.1% (active); with SNB-19 CNS, 3.23% (active); in the experiment on U251 CNS it was -73.6% (active); with PC-3 prostate, -33.9% (active). The growth with SK-MEL-5 melanoma was -86.5% (active); in the experiment on LOX IMVI melanoma, -90.1% (active); in the experiment on SK-MEL-28 melanoma, -83.3% (active); with SK-MEL-2 melanoma it was -43% (active); with EKVX NSCLC it was -36.8% (active); in the experiment on SN12C renal it was -52.9% (active). Besides, the growth with UO-31 renal is -55.7% (active); in the experiment on TK-10 renal, 14.7% (inactive); with ACHN renal it was -85.7% (active); in the experiment with CAKI-1 renal, -48% (active); with A498 renal it was -37% (active); with CCRF-CEM leukemia, -8.11% (active). Moreover, the growth in the experiment on MOLT-4 leukemia is -54.7% (active).

`O=C1/C(=C/c2ccc(F)c(F)c2)CN(C(=O)C(Cl)Cl)C/C1=C\c1ccc(F)c(F)c1`: the growth in the experiment with HCT-15 colon was -74.9% (active); in the experiment with HT29 colon, -26.6% (active); with SNB-75 CNS, -84.7% (active); in the experiment with SNB-19 CNS, -93.1% (active); in the experiment with U251 CNS, -99.3% (active); in the experiment on PC-3 prostate, -85.2% (active). Also, the growth is -95.3% (active) in the experiment with SK-MEL-5 melanoma; -90.1% (active) in the experiment with LOX IMVI melanoma; -92.6% (active) in the experiment on SK-MEL-28 melanoma; -53.4% (active) in the experiment on SK-MEL-2 melanoma; -93.7% (active) in the experiment with EKVX NSCLC; -75.3% (active) with SN12C renal. Also, the growth in the experiment with UO-31 renal is -97.9% (active); in the experiment on TK-10 renal it was -94.6% (active); in the experiment with CAKI-1 renal, -92.1% (active); in the experiment with A498 renal, -96.8% (active); in the experiment with CCRF-CEM leukemia it was -3.13% (active); in the experiment with MOLT-4 leukemia, -21% (active).

For `CN1CCN(c2ccc(Nc3ncc(C(N)=O)c(NCCCNC(=O)C4CCC4)n3)cc2)CC1`, the growth with HCT-15 colon was 111% (inactive); with HT29 colon, 44.4% (inactive); with SNB-75 CNS, 67.7% (inactive); in the experiment on SNB-19 CNS, 63.9% (inactive); in the experiment with U251 CNS, 67% (inactive); with PC-3 prostate it was 77.6% (inactive). Besides, the growth in the experiment with SK-MEL-5 melanoma was 92.3% (inactive); in the experiment with UACC-62 melanoma, 108% (inactive); in the experiment with SK-MEL-2 melanoma, 71.3% (inactive); with EKVX NSCLC, 99.2% (inactive); in the experiment on SN12C renal, 36.3% (inactive); in the experiment with TK-10 renal, 39.8% (inactive). For the same molecule, the growth is 61.8% (inactive) in the experiment with ACHN renal; 35.1% (inactive) in the experiment on CAKI-1 renal; 137% (inactive) with A498 renal; 14.2% (inactive) with CCRF-CEM leukemia; 18% (inactive) in the experiment on MOLT-4 leukemia.

Turning to `COc1ccc(-c2cc3cnc4ccccc4c3oc2=O)cc1`, the growth in the experiment with HCT-15 colon is 92.3% (inactive); with HT29 colon, 96.8% (inactive); with SNB-75 CNS, 104% (inactive); with SNB-19 CNS, 99% (inactive); in the experiment on U251 CNS it was 94% (inactive); with PC-3 prostate it was 92.5% (inactive). For the same molecule, the growth in the experiment with SK-MEL-5 melanoma is 104% (inactive); with UACC-62 melanoma, 96.5% (inactive); in the experiment with SK-MEL-2 melanoma it was 120% (inactive); in the experiment on EKVX NSCLC it was 101% (inactive); in the experiment with SN12C renal, 100% (inactive); in the experiment with UO-31 renal, 88.7% (inactive). In addition, the growth with TK-10 renal is 99.2% (inactive); in the experiment with ACHN renal, 106% (inactive); in the experiment with CAKI-1 renal, 89.7% (inactive); in the experiment with A498 renal, 93.1% (inactive); with CCRF-CEM leukemia it was 89% (inactive); in the experiment on MOLT-4 leukemia it was 104% (inactive).

Consider `Nc1ccc(S(=O)(=O)c2ccc(N)cc2)cc1`, for which the growth with HCT-15 colon was 114% (inactive) and 106% (inactive); in the experiment with HT29 colon, 106% (inactive) and 98.1% (inactive); in the experiment with SNB-75 CNS it was 87.8% (inactive); in the experiment with SNB-19 CNS it was 100% (inactive) and 104% (inactive); in the experiment with U251 CNS, 94.6% (inactive) and 106% (inactive); in the experiment with PC-3 prostate, 85.2% (inactive) and 94.1% (inactive). Moreover, the growth in the experiment with SK-MEL-5 melanoma was 92.8% (inactive) and 108% (inactive); in the experiment on LOX IMVI melanoma, 94.6% (inactive) and 102% (inactive); with SK-MEL-28 melanoma, 114% (inactive) and 102% (inactive); in the experiment on SK-MEL-2 melanoma, 122% (inactive) and 113% (inactive); with EKVX NSCLC, 94.7% (inactive); in the experiment on SN12C renal, 101% (inactive). Besides, the growth with TK-10 renal was 100% (inactive); with CAKI-1 renal, 86.6% (inactive); in the experiment with A498 renal, 103% (inactive) and 106% (inactive); in the experiment with CCRF-CEM leukemia, 94.8% (inactive) and -23.9% (active).

As to `CCOC(=O)CCCn1c(-c2ccccc2)cc(-c2ccccc2)c(C#N)c1=O`, the growth in the experiment on HCT-15 colon was 82.3% (inactive); in the experiment on HT29 colon, 88.1% (inactive); in the experiment with SNB-75 CNS it was 71.2% (inactive); in the experiment on SNB-19 CNS, 93.5% (inactive); in the experiment with U251 CNS, 98.7% (inactive); with PC-3 prostate, 63.8% (inactive). In addition, the growth in the experiment on SK-MEL-5 melanoma is 92.7% (inactive); with LOX IMVI melanoma, 84.7% (inactive); in the experiment with SK-MEL-28 melanoma, 88.7% (inactive); in the experiment with SK-MEL-2 melanoma, 94.8% (inactive); in the experiment on EKVX NSCLC, 93.4% (inactive); in the experiment with SN12C renal, 84.6% (inactive). Moreover, the growth with UO-31 renal is 71.5% (inactive); in the experiment with TK-10 renal, 113% (inactive); with CAKI-1 renal, 57.3% (inactive); in the experiment on A498 renal, 25.7% (inactive); with CCRF-CEM leukemia it was 88.4% (inactive); in the experiment with MOLT-4 leukemia, 82.1% (inactive).

On to `N#CSc1c[nH]c2ccc(/C=C/C(=O)/C=C(/C=C/c3ccc4[nH]cc(SC#N)c4c3)OB(F)F)cc12`, for which the growth was -73.7% (active) with HCT-15 colon; -53.6% (active) with HT29 colon; 18% (inactive) with SNB-75 CNS; 38.2% (inactive) in the experiment on SNB-19 CNS; -27% (active) in the experiment with U251 CNS; -22.5% (active) in the experiment with PC-3 prostate. Further, the growth was 9.1% (active) in the experiment with SK-MEL-5 melanoma; -91.4% (active) in the experiment with LOX IMVI melanoma; -1.41% (active) in the experiment with SK-MEL-28 melanoma; -30.3% (active) in the experiment on SK-MEL-2 melanoma; -5.64% (active) with EKVX NSCLC; -38.1% (active) in the experiment with SN12C renal. The growth in the experiment with UO-31 renal was -99.3% (active); in the experiment with TK-10 renal, -0.38% (active); in the experiment with ACHN renal, -86.4% (active); in the experiment on CAKI-1 renal, -71.5% (active); with A498 renal, 69.1% (inactive); in the experiment with CCRF-CEM leukemia it was -27.7% (active). For the same molecule, the growth with MOLT-4 leukemia was -37.9% (active).

Regarding `COc1ccc(/C=N\Nc2nc(SCC(C)C)nc(-c3ccc(OC)cc3)c2C#N)cc1`, the growth in the experiment on HCT-15 colon was 71% (inactive); with HT29 colon, 56.4% (inactive); in the experiment with SNB-75 CNS, -23.3% (active); with SNB-19 CNS, 31% (inactive); in the experiment with U251 CNS it was -7.88% (active); with PC-3 prostate it was 53.6% (inactive). Further, the growth is 77.2% (inactive) in the experiment with SK-MEL-5 melanoma; 31.9% (inactive) in the experiment with LOX IMVI melanoma; 101% (inactive) in the experiment with SK-MEL-28 melanoma; 87% (inactive) in the experiment with SK-MEL-2 melanoma; 35.1% (inactive) in the experiment on EKVX NSCLC; 2.1% (active) in the experiment on SN12C renal. For the same molecule, the growth in the experiment with UO-31 renal is -53.5% (active); in the experiment with TK-10 renal, -54.7% (active); in the experiment with ACHN renal it was -71.7% (active); in the experiment with CAKI-1 renal, 9.54% (active); in the experiment with A498 renal it was -7.9% (active); in the experiment on MOLT-4 leukemia, 30.2% (inactive).
